Assay [1] is described as follows: Quantitative High-Throughput drug screen in 47 multiple myeloma cell lines against the NCATS MIPE library collection: INA6_PLB cell viability assay (AID 1918965; note: nearly all actives have a fitted effect of over 55% in size; note: potency is the fitted concentration of half-maximal effect). The method, boiled down:
(§1)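 We plated 500 myeloma cells per well, pinned in MIPE 4.0 compounds, and incubated for 48 hours at 37C. ATP was then quantified with CellTiter-Glo, with DMSO and media-only wells defining 100% and 0%.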

The nature of assay [2]: Quantitative High-Throughput drug screen in 47 multiple myeloma cell lines against the NCATS MIPE library collection: JJN3_DSMZ cell viability assay (AID 1918966; note: potency is the fitted concentration of half-maximal effect; nearly all actives have a fitted effect of over 50% in size). The procedure, abridged:
(§2)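 Inhibition of cell viability is measured here. Each line was plated at 500 cells per well, treated with MIPE 4.0 drugs, kept 48 hours at 37C, then assayed for ATP content by CellTiter-Glo luminescence.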

The nature of assay [3]: Quantitative High-Throughput drug screen in 47 multiple myeloma cell lines against the NCATS MIPE library collection: Karpas25_ECACC cell viability assay (AID 1918968; note: potency is the fitted concentration of half-maximal effect; nearly all actives have a fitted effect of over 35% in size). The method, boiled down: as §2
The nature of assay [4]: Quantitative High-Throughput drug screen in 47 multiple myeloma cell lines against the NCATS MIPE library collection: KMS27_JCRB cell viability assay (AID 1918970). Note: nearly all actives have a fitted effect of over 30% in size. Note: potency is the fitted concentration of half-maximal effect. The conditions noted are these: KMS27 myeloma cells, CellTiter-Glo ATP viability, 48 h; viability (% of DMSO): at 45.8 µM (top of the series). The procedure, abridged:
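Each line is seeded at 500 cells per well and treated with library compounds for 48 hours under 37 °C, 5% CO2. CellTiter-Glo is then added for 5 min at room temperature before median relative luminescence is recorded.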
A general note: In ATP-based viability assays light output follows the ATP content of the culture.

Assay [5] is described as follows: Quantitative High-Throughput drug screen in 47 multiple myeloma cell lines against the NCATS MIPE library collection: KMS12BM_JCRB cell viability assay (AID 1918971). Note: potency is the fitted concentration of half-maximal effect; nearly all actives have a fitted effect of over 35% in size. The procedure, abridged:
(§3)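 CellTiter-Glo luminescence (ATP) after 48 h compound exposure, 37C/5% CO2; 500 cells/well; MIPE 4.0 approved/investigational drugs pinned in; DMSO = 100%, media only = 0% viability.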

The nature of assay [6]: Quantitative High-Throughput drug screen in 47 multiple myeloma cell lines against the NCATS MIPE library collection: KMS20_JCRB cell viability assay (AID 1918973). Note: potency is the fitted concentration of half-maximal effect; nearly all actives have a fitted effect of over 45% in size. The method, boiled down:
as §2

Assay [7] can be described thus: Quantitative High-Throughput drug screen in 47 multiple myeloma cell lines against the NCATS MIPE library collection: KMS21BM_JCRB cell viability assay (AID 1918974). Particulars: ATP luminescence, 48 h; viability: at 45.8 µM (top of the series). The procedure, abridged: as §2
Assay [8] can be described thus: Quantitative High-Throughput drug screen in 47 multiple myeloma cell lines against the NCATS MIPE library collection: KMS26_JCRB cell viability assay (AID 1918975). Note: potency is the fitted concentration of half-maximal effect; nearly all actives have a fitted effect of over 45% in size. The procedure, abridged:
as §3

The nature of assay [9]: Quantitative High-Throughput drug screen in 47 multiple myeloma cell lines against the NCATS MIPE library collection: MMM1_PLB cell viability assay (AID 1918976). Note: potency is the fitted concentration of half-maximal effect; nearly all actives have a fitted effect of over 35% in size. The method, boiled down:
(§4)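 Plated at 500 cells per well, myeloma lines received MIPE 4.0 compounds by pin tool. Following 48 h culture at 37 °C, CellTiter-Glo luminescence gave viability relative to DMSO and media-only controls.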

Assay [10] in a line: Quantitative High-Throughput drug screen in 47 multiple myeloma cell lines against the NCATS MIPE library collection: OCIMY1_PLB cell viability assay (AID 1918979). Note: potency is the fitted concentration of half-maximal effect; nearly all actives have a fitted effect of over 35% in size. The method, boiled down:
as §4

Assay [11] is described as follows: Quantitative High-Throughput drug screen in 47 multiple myeloma cell lines against the NCATS MIPE library collection: KHM11_PLB cell viability assay (AID 1918962). The method, boiled down:
(§5)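 Primary qHTS used for cherry-picking: cells at 500/well, library compounds for 48 h (37C, 5% CO2), luminescent ATP assay.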

Assay [12] is described as follows: Quantitative High-Throughput drug screen in 47 multiple myeloma cell lines against the NCATS MIPE library collection: JIM3_ECACC cell viability assay (AID 1918963). The procedure, abridged: as §5
Assay [13] can be described thus: Quantitative High-Throughput drug screen in 47 multiple myeloma cell lines against the NCATS MIPE library collection: JIM1_ECACC cell viability assay (AID 1918964; note: potency is the fitted concentration of half-maximal effect). The procedure, abridged:
as §2

Assay [14] in a line: Quantitative High-Throughput drug screen in 47 multiple myeloma cell lines against the NCATS MIPE library collection: H1112_PLB cell viability assay (AID 1918967; note: potency is the fitted concentration of half-maximal effect; nearly all actives have a fitted effect of over 30% in size). The procedure, abridged: as §2
Assay [15] in a line: Quantitative High-Throughput drug screen in 47 multiple myeloma cell lines against the NCATS MIPE library collection: KMS12PE_JCRB cell viability assay (AID 1918972). Note: potency is the fitted concentration of half-maximal effect; nearly all actives have a fitted effect of over 30% in size. The procedure, abridged:
as §1

Assay [16] is described as follows: Quantitative High-Throughput drug screen in 47 multiple myeloma cell lines against the NCATS MIPE library collection: MOLP8_DSMZ cell viability assay (AID 1918977). Note: nearly all actives have a fitted effect of over 45% in size. Note: potency is the fitted concentration of half-maximal effect. The procedure, abridged: as §4
Assay [17] in a line: Quantitative High-Throughput drug screen in 47 multiple myeloma cell lines against the NCATS MIPE library collection: NCIH929_DSMZ cell viability assay (AID 1918978). The procedure, abridged: as §4
Assay [18] can be described thus: Quantitative High-Throughput drug screen in 47 multiple myeloma cell lines against the NCATS MIPE library collection: Karpas417_ECACC cell viability assay (AID 1918961). Note: potency is the fitted concentration of half-maximal effect. Particulars: Karpas417 myeloma viability, CellTiter-Glo ATP luminescence, 48 h; viability (% of DMSO): at 45.8 µM (top of the series). The procedure, abridged:
as §1

Results filed as inconclusive are left out. Calls of active or inactive are those of the source. Calls come from the whole dose curve; as a rule, active = well fitted curve in the direction sought with a large enough effect; inconclusive = small, poorly fitted or top-dose-only effect, or another doubt; inactive = no such curve, though single readings can be large; an effect the other way counts as inactive or inconclusive.

As to `Cc1nc(NC(=O)N2CCC[C@@H]2C(N)=O)sc1-c1ccnc(C(C)(C)C(F)(F)F)c1`, the Potency was 14.8 µM (active) in [1]; 6.62 µM (active) in [2]; 5.26 µM (active) in assay [3]; 10.5 µM (active) in assay [5]; 1.48 µM (active) in assay [6]; 4.18 µM (active) in assay [8]. For the same compound, the Potency is 0.59 µM (active) in [9] and 0.0935 µM (active) in [10]. In addition, the Potency entry in assay [4] and in assay [7] was “inactive” in each case.
In the case of `CCC(C(=O)O)C1CCC(C)C(C(C)C(O)C(C)C(=O)C(CC)C2OC3(C=CC(O)[C@@]4(CC[C@](C)(C5CC[C@@](O)(CC)C(C)O5)O4)O3)C(C)CC2C)O1` (some centres not stated), the Potency was 14.8 µM (active) in assay [11]; 1.48 µM (active) in assay [12]; 0.332 µM (active) in [13]; 1.66 µM (active) in [1]; 1.05 µM (active) in [2]; 8.33 µM (active) in assay [14]. The Potency is 7.43 µM (active) in assay [3]; 0.743 µM (active) in assay [4]; 0.148 µM (active) in assay [5]; 0.743 µM (active) in assay [15]; 0.526 µM (active) in assay [8]; 6.62 µM (active) in assay [9]. The results for the Potency in assay [16], in [17] and in assay [10] were 0.743 µM (active), 10.5 µM (active) and 5.26 µM (active), respectively.
Consider `CN1CCc2c(c3ccccc3n2Cc2ccc(C(=O)NO)cc2)C1`, for which the Potency in [18] was 20.9 µM (active); in assay [12] it was 23.5 µM (active); in assay [1], 4.69 µM (active); in assay [2], 18.7 µM (active); in assay [14], 16.6 µM (active); in assay [3], 10.5 µM (active). The Potency in [5] is 16.6 µM (active); in assay [8], 20.9 µM (active); in [17] it was 10.5 µM (active).
`CCc1cc(C(C)=NOCc2ccc(C3CCCCC3)c(C(F)(F)F)c2)ccc1CN1CC(C(=O)O)C1`: the Potency in [18] is 0.059 µM (active); in assay [14], 14.8 µM (active); in assay [5] it was 18.7 µM (active). The Potency entry in [1] and in assay [16] was “inactive” throughout.
As for `C=C1C(=O)O[C@H]2[C@@H]1CCC(C)=CCC[C@@]1(C)O[C@@H]21`, the Potency in assay [11] is 10.5 µM (active); in assay [12], 2.96 µM (active); in assay [1], 0.935 µM (active); in assay [14] it was 4.18 µM (active); in [3], 1.05 µM (active); in assay [4], 9.35 µM (active). The Potency in assay [5] was 8.33 µM (active); in assay [6] it was 1.66 µM (active); in assay [8], 3.72 µM (active); in assay [9] it was 13.2 µM (active); in [17], 2.96 µM (active); in assay [10], 5.26 µM (active).
As for `CCOc1cc2c(c(F)c1OCC)C(=N)N(CC(=O)c1cc(N3CCOCC3)c(OC)c(C(C)(C)C)c1)C2`, the Potency in assay [12] is 9.35 µM (active); in assay [1] it was 11.8 µM (active); in assay [2] it was 18.7 µM (active); in assay [14], 11.8 µM (active); in assay [3], 9.35 µM (active); in assay [5], 18.7 µM (active). For the same compound, the Potency in assay [6] was 9.35 µM (active); in assay [8], 18.7 µM (active); in assay [9] it was 10.5 µM (active); in assay [17] it was 14.8 µM (active); in assay [10], 20.9 µM (active).
Consider `Cc1cnc(Nc2ccc(CN3CCOCC3)cc2)nc1Nc1cccc(S(=O)(=O)NC(C)(C)C)c1`, for which the Potency in assay [12] is 2.64 µM (active); in assay [1] it was 0.372 µM (active); in assay [2], 6.62 µM (active); in assay [14], 3.32 µM (active); in assay [5] it was 3.32 µM (active); in assay [6], 2.64 µM (active). For the same compound, the Potency in [8] was 13.2 µM (active); in assay [9], 10.5 µM (active); in assay [16], 2.09 µM (active); in assay [17], 1.66 µM (active).

The record behind these values is PubChem BioAssay (NCATS).
